This is a sample that favours compounds with a hit; in the whole collection about 7.5% have one here.
SMN2 splice up = increases expression of the SMN2 splice variant. HEK293 SMN2-luciferase splicing reporter, luminescence, 30-36 h. Potency, µM (highest dose often 46.1 µM), hits mostly activators. 210,000 compounds, 2.8% hits. AID 1458; note: nearly all actives have a fitted effect of over 55% in size
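qHTS luciferase splicing reporter: luminescence rises when SMN2 exon 7 is included in transfected HEK293 cells. Compound exposure lasted 30-36 h at 37C, with 4.5 mM final sodium butyrate as control, followed by a ONE-Glo read.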
FLuc counter = counter-screen for miR-21 project: firefly luciferase inhibitors or activators; P08659; purified FLuc, Km substrates, luminescence inhibition; Potency, µM (highest dose often 57.5 µM), hits mostly inhibitors; 360,000 compounds, 6.9% hits; AID 588342; note: nearly all actives have a fitted effect of over 55% in size
Target sequence (P08659 whole entry, looked up): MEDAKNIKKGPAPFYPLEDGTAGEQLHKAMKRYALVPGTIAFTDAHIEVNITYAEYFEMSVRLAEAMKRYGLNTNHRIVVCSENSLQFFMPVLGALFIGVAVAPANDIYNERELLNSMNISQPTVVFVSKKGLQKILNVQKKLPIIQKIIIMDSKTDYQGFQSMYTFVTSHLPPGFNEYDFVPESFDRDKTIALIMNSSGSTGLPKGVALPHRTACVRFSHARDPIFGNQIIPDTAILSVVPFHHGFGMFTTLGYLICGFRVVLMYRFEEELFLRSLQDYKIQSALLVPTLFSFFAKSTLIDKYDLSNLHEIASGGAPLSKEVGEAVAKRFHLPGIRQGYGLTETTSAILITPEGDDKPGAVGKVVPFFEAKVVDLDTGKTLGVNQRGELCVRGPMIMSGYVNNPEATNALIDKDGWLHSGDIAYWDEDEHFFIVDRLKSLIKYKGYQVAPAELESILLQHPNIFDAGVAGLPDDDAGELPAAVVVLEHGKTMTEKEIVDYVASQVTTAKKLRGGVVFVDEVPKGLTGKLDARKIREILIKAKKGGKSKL
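Biochemical qHTS of compounds, final roughly 60 µM downward over six points, against 10 nM purified firefly luciferase using Km concentrations of substrates (10 uM D-luciferin, 10 uM ATP) in Tris acetate pH 7.5 buffer; luminescence output.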
ELG1 genotoxic = induces genotoxicity in HEK293T cells with luciferase-tagged ELG1; HEK293T ELG1-luciferase reporter, luminescence, 16 h; Potency, µM (series often up to 46 µM), hits mostly activators; 330,000 compounds, 1.3% hits; note: nearly all actives have a fitted effect of over 60% in size
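Genotoxic stress is detected as increased luminescence from luciferase-tagged ELG1 in HEK293T cells, measured with ONE-Glo after a 16 hr treatment at 37 °C.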
NPC1 promoter act = activators of NPC1 promoter | 320,000 compounds, 2.4% hits | AID 485313 | Potency, µM (titrated, usually from 9.22 µM), actives largely listed as activators | Huh7 NPC1 promoter luciferase reporter, 24 h; note: nearly all actives have a fitted effect of over 60% in size
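Cells: Huh7 expressing luciferase under the NPC1 promoter, 1500/well. Seeded 2 h, compound added, incubated 24 h at 37 °C. Luciferase reagent, 10 min ambient, then luminescence.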
Rab9 prom act = activators of Rab9 promoter | Huh7 Rab9 promoter-luciferase reporter, luminescence, 24 h | Potency, µM (doses to about 9.22 µM), usual class: activators | 320,000 compounds, 2.8% hits | AID 485297; note: nearly all actives have a fitted effect of over 60% in size
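Huh7 cells stably carrying a Rab9 promoter-luciferase reporter, 1500 cells per well in OP-MEM I with 10% FBS, treated with compound 24 hours at 37C. Luciferase activity read by luminescence after 10 minutes with Amplite reagent.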
A number is an active result. Calls come from the whole dose curve; as a rule, active = well fitted curve in the direction sought with a large enough effect; inconclusive = small, poorly fitted or top-dose-only effect, or another doubt; inactive = no such curve, though single readings can be large; an effect the other way counts as inactive or inconclusive.

`CCOC(=O)CC(=O)CSc1nc2c(cc1C#N)CCC2` gave SMN2 splice up inactive, FLuc counter 13.5µM, ELG1 genotoxic inactive, NPC1 promoter act inactive and Rab9 prom act inactive.
`c1ccc(-c2ccc(-c3cnc4n3CCCCC4)cc2)cc1` gave SMN2 splice up inactive, FLuc counter 12µM, ELG1 genotoxic inconclusive, NPC1 promoter act inconclusive and Rab9 prom act inactive.
O=C(N/N=C/c1ccc(OCC(=O)N2CCCCC2)cc1)c1ccccc1 was read as SMN2 splice up inconclusive, FLuc counter inconclusive, ELG1 genotoxic inactive, NPC1 promoter act inactive and Rab9 prom act inactive.
`O=C(CC1SC(N2CCCC2)=NC1=O)Nc1ccc(C(=O)Nc2ccccc2)cc1` (configuration not stated) gave FLuc counter inactive, ELG1 genotoxic inactive, NPC1 promoter act inactive and Rab9 prom act inactive.
`O=C(Cn1cnc2ccccc2c1=O)Nc1ccc2c(c1)OCCO2` gave SMN2 splice up 13µM, FLuc counter 9.5µM, ELG1 genotoxic inconclusive, NPC1 promoter act 2.2µM and Rab9 prom act 1.8µM.
For Cc1c(NC(=O)c2cccs2)cccc1-c1nc2ccccc2s1 the results were SMN2 splice up inactive, FLuc counter 4.3µM, ELG1 genotoxic inactive, NPC1 promoter act inactive and Rab9 prom act inactive.
Screening C/C(=N\OCc1ccc(C#N)cc1)c1ccc(S(=O)(=O)N(C)C)cc1 returned FLuc counter 21µM, ELG1 genotoxic inactive, NPC1 promoter act inconclusive and Rab9 prom act inactive.
`O=C(Nc1ccc(Cl)cc1)c1ccc(OCC2CCCO2)cc1` (configuration not stated) gave SMN2 splice up inactive, FLuc counter 5.4µM, ELG1 genotoxic inconclusive, NPC1 promoter act inconclusive and Rab9 prom act inconclusive.
For COc1ccc(CCNc2nc(-c3cccnc3)cs2)cc1OC the results were SMN2 splice up inactive, FLuc counter 12µM, ELG1 genotoxic inactive, NPC1 promoter act inactive and Rab9 prom act inactive.
For O=C(N/N=C/c1ccc(-c2cccc([N+](=O)[O-])c2)o1)c1ccccc1O the results were SMN2 splice up inactive, FLuc counter 10.7µM, ELG1 genotoxic inactive, NPC1 promoter act inactive and Rab9 prom act inconclusive.
`Cc1ccc(-n2ncc3c(NCc4ccco4)ncnc32)cc1C` gave SMN2 splice up 16µM, FLuc counter 13µM, ELG1 genotoxic inconclusive, NPC1 promoter act 2.8µM and Rab9 prom act 3.5µM.
For CCOc1ccc(NC(=O)COC(=O)CC2CCCCC2)cc1 the results were FLuc counter inactive, ELG1 genotoxic inactive, NPC1 promoter act inactive and Rab9 prom act inactive.
`O=C(Nc1ccccc1)Nc1csc2ccccc12` gave FLuc counter 12µM, ELG1 genotoxic inactive, NPC1 promoter act inconclusive and Rab9 prom act inconclusive.
For Cc1ccc(CNC(=O)NC23CC4CC(CC(C4)C2)C3)cc1 the results were SMN2 splice up inactive, FLuc counter inactive, ELG1 genotoxic inactive, NPC1 promoter act inactive and Rab9 prom act inactive.
`CCCOc1ccc(C(=O)CCNc2cccc(Cl)c2)cc1` gave SMN2 splice up inactive, FLuc counter inactive, ELG1 genotoxic inactive, NPC1 promoter act inactive and Rab9 prom act inactive.
For CC(Oc1ccc2cc(-c3ccccc3)c(=O)oc2c1)C(=O)NCC1CCC(C(=O)O)CC1 (configuration not stated) the results were FLuc counter 21µM, ELG1 genotoxic inactive, NPC1 promoter act inactive and Rab9 prom act inactive.
O=C(Cn1cnc2sc(-c3ccccc3)cc2c1=O)N1CCOCC1 was read as SMN2 splice up inactive, FLuc counter inactive, ELG1 genotoxic inactive, NPC1 promoter act inactive and Rab9 prom act inactive.
`O=C(/C=C/c1cccs1)Nc1ccc(Br)cn1` gave SMN2 splice up 14µM, FLuc counter 3µM, ELG1 genotoxic 9.2µM, NPC1 promoter act inconclusive and Rab9 prom act inconclusive.
For Nc1ccc(-n2ccnc2)cc1 the results were SMN2 splice up inactive, FLuc counter inactive, ELG1 genotoxic inactive, NPC1 promoter act inactive and Rab9 prom act inactive.
CCOc1ccc2nc(NC(=O)c3ccccn3)sc2c1 was read as FLuc counter 0.38µM, ELG1 genotoxic inconclusive, NPC1 promoter act 0.1µM and Rab9 prom act inconclusive.
Screening Cc1cc(C)c(NC(=O)c2cc3c(=O)n4ccccc4nc3n2C)c(C)c1 returned FLuc counter inactive.

From PubChem BioAssay
